About 83,000 compounds went through this panel and 20% of them were active in at least one assay; those are over-represented in the sample as a whole.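 A percent growth of 40 corresponds to 60% growth inhibition; 0 means no net growth; -100 means all cells died. Active threshold: below 10.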 Unmarked numbers belong to inactive results. Activity calls are given as the source filed them.
Assays:
Experiment in all cases: NCI-60 one-dose screen, 48 h (100 = growth as untreated, 0 = no growth, -100 = all killed)
Conditions in all cases: 10 µM unless noted
[1] = tested on: HT29 colon
[2] = tested on: SNB-19 CNS
[3] = tested on: U251 CNS
[4] = tested on: PC-3 prostate
[5] = tested on: SK-MEL-5 melanoma
[6] = tested on: UACC-62 melanoma
[7] = tested on: LOX IMVI melanoma
[8] = tested on: SK-MEL-2 melanoma
[9] = tested on: EKVX NSCLC
[10] = tested on: SN12C renal
[11] = tested on: UO-31 renal
[12] = tested on: TK-10 renal
[13] = tested on: ACHN renal
[14] = tested on: CAKI-1 renal
[15] = tested on: A498 renal
[16] = tested on: CCRF-CEM leukemia
[17] = tested on: MOLT-4 leukemia
[18] = tested on: SR leukemia
[19] = tested on: SK-MEL-28 melanoma
[20] = tested on: SNB-75 CNS

Row | Compound | growth [1] | growth [2] [%] | growth [3] [%] | growth [4] | growth [5] | growth [6] | growth [7] | growth [8] | growth [9] [%] | growth [10] [%] | growth [11] | growth [12] | growth [13] | growth [14] | growth [15] | growth [16] | growth [17] | growth [18] | growth [19] [%] | growth [20] [%]
1 | COc1ccc(-c2c(N)noc2-c2cc(OC)c3c(c2)OCCO3)cc1 | 8.42% (active) | 46.2 | 25.5 | 26.8% | -21.3% (active) | 32.7% | 19.6% | 49.9% | 37.1 | 30.8 | 41% | 77.8% | 22.3% | 45.4% | 2.33% (active) | 13.4% | 10.3% | 11.6% | – | –
2 | CC(=O)Oc1ccc(C2OC(c3ccc4ccccc4c3OC(C)=O)=NN2C(C)=O)c(OC(C)=O)c1 (stereo not given) | 27.2% | 36.9 | 13.2 | 24.5% | -9.16% (active) | -11.8% (active) | 4.67% (active) | 13% | – | 21.8 | 7.69% (active) | 34.4% | 21.2% | 18.7% | 35% | 7.23% (active) | 2.64% (active) | – | 37.9 | –
3 | COc1ccc(-c2c(-c3cc(OC)c(OC)c(OC)c3)noc2N)cc1 | – | 38.7 | 22.2 | 21.8% | -60.7% (active) | 43.9% | 17.6% | 72.6% | 45.9 | 27.6 | 41.7% | 67.3% | – | 28.2% | 22.8% | 9.85% (active) | 13% | 8.86% (active) | 58.6 | 52.7
4 | COC1=CC(c2ccc[nH]2)=N/C1=C\c1[nH]c(C)c(C(=O)CCC(=O)Oc2ccc3c(c2)CCC2C3CC[C@]3(C)C(=O)CC[C@@H]23)c1C (stereo not given in full) | 26.8% | 95.4 | 53 | 60.6% | 78% | 65% | – | – | – | 63.3 | 52.9% | 107% | 62.7% | 60.1% | 102% | 32.9% | 25.6% | – | 97.3 | –
5 | COc1ccc(C2CC(c3ccc(OC)c(OC)c3)=NN2C(=O)c2cc(OC)c(OC)c(OC)c2)cc1 (stereo not given) | -1.1% (active) | 38.9 | 26 | 30.5% | 5.8% (active) | 41.9% | 36.1% | 12.6% | 48.2 | 41.5 | 21.1% | 18.4% | 48.7% | 12.1% | – | 24.3% | 47.1% | 20.6% | 70.5 | –
6 | Nc1nc(SCC2(CCl)COC2)c2[nH]cnc2n1 | 99.2% | 99.2 | 101 | 93.5% | 107% | 96.2% | 95.8% | 97.1% | – | 100 | – | 102% | 95.7% | 105% | – | 101% | 89% | 83.8% | 103 | –
7 | CN1C(=O)C(=Cc2cn(Cc3ccccc3)c3ccc(Br)cc23)C(=O)N(C)C1=O | 101% | 98.6 | – | 89.1% | – | 73.3% | 102% | 107% | 108 | 96.6 | 90.1% | 58.3% | 96.3% | 97.1% | -91.3% (active) | 101% | 87.6% | – | 113 | –
8 | COc1ccc2nc(-c3ccc(-n4cncc4-c4ccc(OC)c(N)c4)cc3)sc2c1 | 96.8% | 98.6 | – | 84.6% | 105% | 101% | 113% | 112% | 109 | 111 | 70.1% | 114% | 103% | 106% | – | 95.6% | 66.3% | 69.3% | 106 | –
9 | Clc1ccc(-c2nc(-c3cccs3)no2)c(Cl)c1 | – | 104 | 90.1 | 83.2% | 83.9% | 89% | 103% | 123% | – | 101 | 70.9% | 71.4% | 99.8% | 82% | 111% | 86% | – | – | 104 | 63.5
10 | Cc1cc(Cl)ccc1Nc1nc(C(F)(F)F)ccc1C(=O)NCC(=O)N/N=C/c1c(Cl)cccc1Cl | – | 90.5 | 67.7 | -16.1% (active) | 70.5% | 63% | 56.3% | 98.2% | 48 | 78.3 | 65.9% | 76.8% | 57.7% | 0.101% (active) | 83.3% | 19.5% | 50.8% | 42.2% | 85.7 | 97.7
11 | Cc1cc(=O)n2n1-c1ccc(Cl)cc1NC(=O)C2 | – | 97.5 | 95.2 | 89.8% | 97.5% | 107% | 98.6% | 118% | – | 99.1 | 89.6% | 117% | 104% | 88.4% | 119% | 82.6% | 108% | 110% | 101 | 86.6
12 | COc1ccc(C2CC(c3cccc(Nc4ccnc5cc(Cl)ccc45)c3)=NN2C=O)cc1 (stereo not given) | -55.8% (active) | 42.3 | – | 25.7% | 14% | 36% | 31.7% | -9.66% (active) | 39.4 | 37.9 | 22.8% | 41.5% | 45.5% | 17.4% | 7.17% (active) | 7.54% (active) | – | 6.76% (active) | 62.4 | –
13 | Cc1cc([N+](=O)[O-])c(C)cc1C(=O)O | 104% | 101 | 109 | 99% | – | 100% | 103% | – | – | 105 | 85.4% | 105% | 99.8% | 97.4% | 96.6% | 104% | 112% | – | 110 | –
14 | O=C1/C(=C/c2ccc([N+](=O)[O-])o2)Oc2ccc(Br)cc21 | – | 105 | 93.6 | 91.3% | 82.5% | 34.8% | 5.15% (active) | 56.6% | – | 40.3 | -18.6% (active) | -28.5% (active) | 1.25% (active) | 74% | 113% | 66.2% | 1.28% (active) | 8.8% (active) | 70.8 | 85.5
15 | CCOC(=O)C1C(=O)OC2CCCCC21 (stereo not given) | 110% | 97.6 | 101 | 107% | 114% | 99.8% | 105% | 118% | 120 | 102 | 79.6% | 122% | 102% | 96.1% | – | 106% | 89% | 88% | 109 | –
16 | O=C1N(C2CCCCC2)C(=O)N1C1CCCCC1 | 44.9% | 68.6 | 48 | -3% (active) | 16.9% | 38.9% | 31% | -7.37% (active) | 51.3 | 49.9 | – | 8.07% (active) | 11.4% | 28.7% | -11.9% (active) | 4.67% (active) | 15.7% | 46.6% | – | –
17 | CCCCCCCCCCCCCCCCCc1nccn1CCO | 13.6% | 66.9 | 33.7 | 55.9% | 70.4% | 92.4% | -44.4% (active) | 82.2% | – | 52.2 | – | 112% | 63.7% | – | 72.5% | 79.7% | 65.6% | – | – | –
18 | Cc1ccc2c(c1)O/C(=C\c1ccc([N+](=O)[O-])o1)C2=O | – | 93.4 | 68.3 | -61.2% (active) | 76.9% | 51.5% | 4.66% (active) | 79.2% | – | 34.7 | -21.6% (active) | -32.7% (active) | 1.36% (active) | 36.8% | 122% | -32.4% (active) | -1.6% (active) | 10.6% | 83.3 | 84.3

Reference: PubChem BioAssay (NCI)
